High-throughput results as filed in PubChem BioAssay.
Pf growth 96h = P. falciparum growth inhibition at 96 hours. P. falciparum luciferase reporter growth, 96 h. Potency, µM (series often up to 28.7 µM), for the others: at the highest dose activity change, negative = inhibition, most hits filed as inhibitors. 320,000 compounds, 6.9% hits. AID 504834; note: potency is the fitted concentration of half-maximal effect; % is set by controls: 0 for no effect and ±100 for the full control effect
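96 h incubation, 37 C, 5% CO2, of luciferase-reporter P. falciparum-infected RBCs (2% hematocrit, 0.05% parasitemia final) with test compounds; endpoint luminescence.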
CHX counter = counter-screen hit for Shiga toxin inhibitors, cycloheximide | cell reporter, cycloheximide protein synthesis inhibition counterscreen | max response, % | 300,000 compounds, 12% hits; in the data active = max response mostly above about 13%, no sharp cut-off; inactive = mostly below about 14%; note: read at 38.3 µM for the half of the compounds with a filed dose; 0% is about no effect
Pf growth 48h = inhibits P. falciparum growth in the first generation, 48 h; 310,000 compounds, 5.9% hits; Potency, µM (series often up to 28.7 µM), for inactives: at the top dose activity change, negative = inhibition, usual class: inhibitors; P. falciparum luciferase growth in erythrocytes, 48 h; note: potency is the fitted concentration of half-maximal effect; % is set by controls: 0 for no effect and ±100 for the full control effect
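Here the parasites carry a stable luciferase gene and grow inside erythrocytes in Albumax-based RPMI medium with compound for one erythrocytic cycle. Activity is scored as loss of luminescent signal.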
SARS PLpro yeast = inhibitors of SARS-CoV papain-like protease in yeast; S. cerevisiae expressing SARS-CoV PLpro, growth rescue; Potency, µM (top dose mostly 32.9 µM), for inactives: at the top dose activity, positive = growth rescue, hits mostly activators; 330,000 compounds, 0.19% hits; calls by dose curve; note: potency is the fitted concentration of half-maximal effect; 0% is about no effect; nearly all actives have a fitted effect of over 55% in size
Shiga inhibitor = blocks Shiga toxin action in Vero cells. Vero cells, Shiga toxin protein synthesis inhibition reporter. inhibition, % at 38.7 µM. 290,000 compounds, 9.2% hits; in the data active = inhibition mostly above about 28%, no sharp cut-off; inactive = mostly below about 43%; note: 0% is about no effect
NS1 function inh = influenza NS1 inhibition; Potency, µM (highest dose often 46.1 µM), without a hit: top-dose activity, positive = more growth; 270,000 compounds, 0.4% hits; calls by dose curve; note: potency is the fitted concentration of half-maximal effect; actives are rising curves; nearly all actives have a fitted effect of over 50% in size
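In this qHTS, NS1 from influenza A is expressed in budding yeast, where it slows growth. Cells are switched from glucose to 2% galactose medium (pH 6.0, -URA), treated with compound, and growth recovery is read at OD600.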
An asterisk follows results filed as active; ? = inconclusive; nt = not tested or not shown; [ ] = another dose, or the depositor's remark. Hits are enriched below; roughly 21% of the tested compounds scored in any of these assays. Unless noted, calls come from the whole dose curve; as a rule, active = well fitted inhibition curve with a large enough effect; inconclusive = small, poorly fitted or top-dose-only effect, or another doubt; inactive = no such curve, though single readings can be large or run the other way.

SMILES	Pf growth 96h	CHX counter	Pf growth 48h	SARS PLpro yeast	Shiga inhibitor	NS1 function inh
CC(=O)COc1ccc2c(C)c(C)c(=O)oc2c1	?	52.1*	0.0%	3.6%	79.4*	-64.3%
O=P1(NCCCn2cc[n+](Cc3nc4ccccc4[nH]3)c2)C=C(c2ccccc2)OC(c2ccccc2)=C1	2.33µM*	-1.9	11.7µM*	-2.7%	-6.6	-4.4%
CCOC(=O)c1cnc2c(-c3ccccc3)cnn2c1C	363.5%	39.1*	238.5%	0.2%	91.2*	-2.1%
CCN(CC1CCCO1)C(=O)c1cc(COc2ccccc2SC)on1 (stereo not drawn)	34.9%	55.0*	?	-2.0%	82.1*	-12.4%
CCOc1c(Cl)cc(CNc2ccc(N3CCCC3)cc2)cc1OC	42.0%	11.0	-27.3%	-1.0%	26.5	9.8%
C=C[C@@H]1c2c(F)cccc2N(S(=O)(=O)c2ccc(C)cc2)[C@H](c2ccc(OC(C)=O)cc2)C1(C#N)C#N	2.62µM*	nt	1.65µM*	2.6%	nt	nt
O=C(c1cn2ccccc2n1)N1CCCC(Nc2ccc(F)c(F)c2)C1 (stereo not drawn)	?	1.0	?	18.3%	0.6	-2.1%
C#CCNC(=O)C1=C[C@@H](c2ccc(C(F)(F)F)cc2)C[C@@H](OCCCCO)O1	?	2.3	?	-3.3%	4.3	1.1%
COC(=O)c1cccc(NC(=O)CCc2c(C)noc2C)c1	-4.9%	nt	-1.4%	-1.4%[6.58 µM]	nt	nt
COC(=O)C1=C(c2cccc(OCc3ccccc3)c2)C[C@@H]2CC[C@H]1N2C(=O)NCCCc1ccccc1	?	nt	9.28µM*	2.7%	nt	nt
Nc1ccc(Sc2ccccc2CC(=O)O)cc1	87.6%	7.6	10.0%	1.9%	-5.9	8.3%
Oc1[nH]c2ccc(Br)cc2c1N=Nc1ccc(C(F)(F)F)cn1	9.28µM*	5.7	?	-6.6%	38.9	-13.4%
CCN(CC)C1CCN(C(=O)c2cc(COc3ccccc3SC)on2)C1 (stereo not drawn)	6.8%	-0.3	14.3%	-6.0%	-4.5	-11.4%
Cc1ccc(NC(=O)C(NC2CCCC2)c2ccccc2)cc1Cl (stereo not drawn)	11.7µM*	5.5	13.1µM*	-9.4%	-12.1	nt
CCCCCCn1c(=O)c(C(=O)Nc2nc(CC(=O)OCC)cs2)c(O)c2ccccc21	-1.3%	-1.5	11.7µM*	-0.8%	1.9	4.0%
O=C(COC(=O)c1cc(S(=O)(=O)N2CCOCC2)ccc1O)NCc1ccc2c(c1)OCO2	-19.5%	nt	?	-2.0%	nt	nt
C/C(=N\NC(=O)COc1ccc(C(C)(C)C)cc1)c1ccc2c(c1)OCCO2	13.3%	8.9	11.0%	-16.7%	28.1	1.1%
COc1ccccc1NC(=O)C(C)OC(=O)C1CCN(S(=O)(=O)c2ccc(C)c(C)c2)CC1 (stereo not drawn)	-24.7%	nt	?	1.4%	nt	nt
CCN(CC)S(=O)(=O)c1cccc(C(=O)Nc2ccc(Cl)cn2)c1	17.2%	26.2*	31.0%	-3.8%	99.3*	-70.8%
CCOC(=O)N1CCN(C(=O)CN(Cc2ccc(Cl)cc2)S(=O)(=O)c2ccccc2)CC1	?	-1.6	8.28µM*	-10.0%	19.6	-17.3%
CO/C(N)=C(\C#N)N=Cc1ccccc1Cl	101.4%	20.6*	97.6%	-2.0%	49.1	nt
CCc1ccccc1OCC(=O)Nc1cc(S(=O)(=O)N(CC)CC)ccc1N1CCOCC1	1.17µM*	nt	1.31µM*	-14.7%	nt	nt
COc1ccc(/C=C2\SC(=S)N(CC(=O)OCC(=O)Nc3ccc(C)cc3Cl)C2=O)cc1	7.5%	-1.8	33.6%	-0.5%	-6.4	0.2%
Cc1ccc(NC(=O)C2Cc3ccccc3C(=O)O2)cc1 (stereo not drawn)	121.9%	36.4*	170.8%	0.1%	86.8*	nt
O=C(NCc1ccccc1)C12CC3CC(CC(C3)C1)C2	-23.3%	-4.5	nt	3.7%	-4.6	-11.5%
SMILES	Pf growth 96h	CHX counter	Pf growth 48h	SARS PLpro yeast	Shiga inhibitor	NS1 function inh
C=CCNc1nc2ccccc2nc1NS(=O)(=O)c1ccc(Br)cc1	26.6%	-2.9	32.4%	-4.6%	17.2	-50.4%
CN(CC(=O)Nc1ccccc1Cl)C(=O)COC(=O)Cc1ccc(F)cc1	40.6%	-2.2	35.0%	0.6%	7.2	7.4%
Cc1cccc(Nc2nc(-c3ccc(F)c(C)c3)cs2)n1	9.7%	49.0*	10.5%	-11.9%	113.0*	1.8%
Cc1cc(C)c2oc(-c3ccc(C)c(NC(=S)NC(=O)/C=C/c4ccco4)c3)nc2c1	76.8%	29.2*	?	?	44.2*	12.0%
CCOC(=O)c1cccc(NC(=O)CCc2nc(-c3ccc(C)cc3)no2)c1	1.04µM*	-1.0	11.7µM*	-5.7%	-12.3	-9.8%
O=C(NNC(=O)c1ccccc1Br)c1ccc(SCC2CCCO2)c([N+](=O)[O-])c1 (stereo not drawn)	-3.1%	-1.6	-10.1%	1.1%	-9.6	19.1%
Fc1cccc(Nc2ncnc3sccc23)c1	57.0%	9.8*	43.9%	-2.6%	26.6	7.6%
CN1C(=O)C(O)(CC(=O)c2cccnc2)c2ccccc21 (stereo not drawn)	?	-3.7	-8.1%	-11.3%	-2.6	-15.1%
Cc1cc(C)c(OCC(=O)OCC(=O)N(C)C2CCS(=O)(=O)C2)c(C)c1 (stereo not drawn)	18.9%	nt	16.8%	-2.0%	nt	nt
C/C(=N\NC(=O)c1cc(C(C)C)[nH]n1)c1ccco1	-16.6%	66.7*	166.2%	-12.0%	138.3*	10.0%
CCN(CC)S(=O)(=O)c1ccc(C(=O)N2CCN(c3ncccn3)CC2)cc1	-16.1%	-2.8	-8.6%	1.4%	3.1	-0.4%
O=C(Nc1nnc(C2CC2)s1)C1CC(=O)N(c2ccc3c(c2)OCCO3)C1 (stereo not drawn)	31.4%	31.2*	64.4%	11.9%	30.7*	27.3%
CCn1c(=O)cc(OCC(=O)Nc2nc(C)cs2)c2ccccc21	2.08µM*	-1.0	6.1%	-1.6%	-1.0	?
O=S(=O)(Nc1ccc(-n2cnnn2)cc1)c1cccc(F)c1	1.3%	nt	?	0.3%	nt	nt
Cc1cc(N/C=C/C(=O)c2cccc3ccccc23)no1	nt	10.8	16.0%	-7.1%	27.1	-53.3%
COc1ccc(-n2c(CN3CCN(c4ccccn4)CC3)nc3ccc([N+](=O)[O-])cc3c2=O)c(OC)c1	-1.2%	-4.6	11.7µM*	-4.2%	-18.7	14.1%
O=c1c2cc([N+](=O)[O-])ccc2nc(CN2CCN(c3ccccn3)CC2)n1-c1ccccc1F	13.1µM*	-8.0	64.2%	-0.5%	-1.0	0.2%
CCN(c1ccccc1)S(=O)(=O)c1ccc(NN)nc1	?	nt	13.1µM*	3.7%	nt	nt
COc1cccc(-n2c(CN3CCN(Cc4ccccc4)CC3)nc3ccc([N+](=O)[O-])cc3c2=O)c1	-16.5%	-2.3	11.7µM*	10.8%	-11.2	3.2%
N#CC1=C(N)Oc2cc3ccccc3cc2C1c1cccs1 (stereo not drawn)	1.8%	-3.7	-2.9%	0.1%	-8.1	5.2%
O=[N+]([O-])c1cccc2c3c([nH]c12)CCCC3	37.3%	1.4	17.7%	-3.9%	-5.4	7.1%
O=C(c1cc2nc(C3CC3)cc(C(F)F)n2n1)N1CCOCC1	48.0%	9.6	25.9%	-2.1%	32.5*	-11.3%
O=C1O/C(=C/C(=O)N2CCOCC2)c2ccccc21	3.6%	-3.7	0.8%	5.8%	-0.7	7.3%
